# Results as given in PubChem BioAssay (EPA / NIEHS).
# Several values for one entry are separate records, joined by “and”; a condition that tells them apart may be missing. Identical values can stand only once. Records with an inconclusive call do not appear. Where a structure was tested more than once in an assay, its records may differ in their call. Activity calls are given as the source filed them. How the source made its calls: active means hit-call score of the fitted dose curve at least 0.9, where 1 is the maximum; inconclusive means response in the unintended direction; inactive means score below 0.9.
# Columns and labels:
# [1] = molecular target: human Thromboxane A2 Receptor (TXA2), TBXA2R (gene 6915) (UniProt P21731); assay: NVS_GPCR_hTXA2: NovaScreen (NVS) G Protein-Coupled Receptor Assay for human Thromboxane A2 Receptor (TXA2) (AID 2283282);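 further: actives reduce bound radioligand signal relative to DMSO baseline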
# Chain of human Thromboxane A2 Receptor (TXA2), TBXA2R (gene 6915) (P21731 whole entry, looked up): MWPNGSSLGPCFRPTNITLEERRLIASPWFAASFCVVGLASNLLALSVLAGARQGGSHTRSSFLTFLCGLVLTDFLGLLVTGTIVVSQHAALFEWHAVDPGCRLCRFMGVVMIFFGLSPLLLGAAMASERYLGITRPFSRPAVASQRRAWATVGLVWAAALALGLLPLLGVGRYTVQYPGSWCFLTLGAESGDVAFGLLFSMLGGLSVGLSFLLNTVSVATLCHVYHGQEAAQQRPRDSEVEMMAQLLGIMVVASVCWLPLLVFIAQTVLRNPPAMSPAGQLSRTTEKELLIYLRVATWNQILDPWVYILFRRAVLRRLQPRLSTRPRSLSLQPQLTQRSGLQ
# Summary of the method: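 Filter scintillation counting of bound radioligand, human platelet protein, 1 h exposure. Single-concentration duplicates (25 uM) first, concentration-response follow-up for actives. Binding loss scored against DMSO baseline.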
# [2] = molecular target: Neuropeptide Y receptor type 2 (Homo sapiens) (UniProt P49146); assay: NVS_GPCR_hNPY2: NovaScreen (NVS) G Protein-Coupled Receptor Assay for human Neuropeptide Receptor Y2 (NPY2) (AID 2283277)
# Summary of the method: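 Radioligand binding on membranes extracted from SK-N-MC cells, cell-free, read 1 h after dosing by filter-based scintillation counting. Loss of signal vs DMSO. Primary screen in duplicate at 25 uM; actives followed up in concentration-response up to 50 uM.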
# [3] = molecular target: human Vasopressin 1A Receptor (V1A), AVPR1A (gene 552) (UniProt P37288); assay: NVS_GPCR_hV1A: NovaScreen (NVS) G Protein-Coupled Receptor Assay for human Vasopressin 1A Receptor (V1A) (AID 2283284)
# Chain of human Vasopressin 1A Receptor (V1A), AVPR1A (gene 552) (P37288 whole entry, looked up): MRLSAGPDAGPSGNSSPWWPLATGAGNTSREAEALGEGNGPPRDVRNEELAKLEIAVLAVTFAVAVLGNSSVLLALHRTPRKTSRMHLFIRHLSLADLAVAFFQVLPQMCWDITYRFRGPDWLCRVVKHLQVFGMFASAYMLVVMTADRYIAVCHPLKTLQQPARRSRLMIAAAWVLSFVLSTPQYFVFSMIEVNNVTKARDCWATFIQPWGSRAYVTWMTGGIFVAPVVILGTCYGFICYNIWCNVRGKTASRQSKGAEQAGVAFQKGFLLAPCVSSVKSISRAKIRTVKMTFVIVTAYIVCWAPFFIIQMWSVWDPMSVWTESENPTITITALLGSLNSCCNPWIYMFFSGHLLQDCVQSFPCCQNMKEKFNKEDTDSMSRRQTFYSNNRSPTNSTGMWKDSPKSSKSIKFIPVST
# Summary of the method: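 Cell-free radioligand displacement on human platelet preparations, 1.5 h incubation, filter-based scintillation counting. Chemicals first tested in duplicate at 25 uM; actives then run in concentration-response up to 50 uM, loss of signal fitted against DMSO.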
# [4] = molecular target: human Opioid Receptor Mu (Opiate Mu), OPRM1 (gene 4988) (UniProt P35372); assay: NVS_GPCR_hOpiate_mu: NovaScreen (NVS) G Protein-Coupled Receptor Assay for human Opioid Receptor Mu (Opiate Mu) (AID 2283290);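 further: hits lower bound tracer signal versus DMSO meaning displacement of the ligand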
# Chain of human Opioid Receptor Mu (Opiate Mu), OPRM1 (gene 4988) (P35372 whole entry, looked up): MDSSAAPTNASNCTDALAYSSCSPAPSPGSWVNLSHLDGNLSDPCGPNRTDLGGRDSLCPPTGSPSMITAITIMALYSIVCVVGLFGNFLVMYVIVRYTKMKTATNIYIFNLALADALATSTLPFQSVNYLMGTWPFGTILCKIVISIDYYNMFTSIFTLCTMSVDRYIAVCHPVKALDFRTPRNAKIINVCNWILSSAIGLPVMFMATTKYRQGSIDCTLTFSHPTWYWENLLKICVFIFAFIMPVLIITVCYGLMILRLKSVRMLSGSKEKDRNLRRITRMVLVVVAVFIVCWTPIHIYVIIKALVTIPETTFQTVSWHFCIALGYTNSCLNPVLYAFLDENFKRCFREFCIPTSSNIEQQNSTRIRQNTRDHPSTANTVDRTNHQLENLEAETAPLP
# Summary of the method: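 Here, radioligand binding to CHO-extracted receptor was measured after 2.5 h using filter-based scintillation detection. Initial single-concentration screening used 25 uM in duplicate with plate controls; confirmed actives went to concentration-response testing.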
# [5] = tested on: rat Adrenergic, Alpha 1B Receptor (Adra1B), gene 24173; assay: NVS_GPCR_rAdra1B: NovaScreen (NVS) G Protein-Coupled Receptor Assay for rat Adrenergic, Alpha 1B Receptor (Adra1B) (AID 2283297)
# Summary of the method: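 Rat liver membranes, radioligand displacement with filter-based scintillation detection, 1 h incubation. Primary screen in duplicate at 25 uM; actives retested in concentration series; activity relative to DMSO.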
# [6] = molecular target: rat Serotonin, 5-Hydroxytryptamine Receptor 1 (5HT1), Non-Selective Binding, Htr1a (gene 24473) (UniProt P19327); assay: NVS_GPCR_r5HT1_NonSelective: NovaScreen (NVS) G Protein-Coupled Receptor Assay for rat Serotonin, 5-Hydroxytryptamine Receptor 1 (5HT1), Non-Selective Binding (AID 2283286)
# Chain of rat Serotonin, 5-Hydroxytryptamine Receptor 1 (5HT1), Non-Selective Binding, Htr1a (gene 24473) (P19327 whole entry, looked up): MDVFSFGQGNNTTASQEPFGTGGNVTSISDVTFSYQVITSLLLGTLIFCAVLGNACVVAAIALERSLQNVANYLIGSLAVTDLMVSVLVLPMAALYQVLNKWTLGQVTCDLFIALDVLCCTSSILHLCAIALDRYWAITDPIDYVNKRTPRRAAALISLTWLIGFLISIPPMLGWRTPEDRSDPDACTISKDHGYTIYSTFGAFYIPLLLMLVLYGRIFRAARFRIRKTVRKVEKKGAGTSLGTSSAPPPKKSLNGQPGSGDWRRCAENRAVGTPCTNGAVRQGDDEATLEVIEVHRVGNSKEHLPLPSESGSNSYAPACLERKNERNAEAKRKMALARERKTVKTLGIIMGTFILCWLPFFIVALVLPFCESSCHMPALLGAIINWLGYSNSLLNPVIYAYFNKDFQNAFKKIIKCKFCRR
# Summary of the method: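 Rat cortical membranes, radioligand displacement, 1 h incubation, read by filter scintillation. Primary screen in duplicate at 25 uM. Hits (e.g. ≥30% inhibition) went to concentration-response up to 50 uM, fitted as loss of binding versus DMSO.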
# [7] = molecular target: mouse Cholecystokinin, CCK1 Receptor (CCKA), Cckar (gene 12425) (UniProt O08786); assay: NVS_GPCR_mCCKAPeripheral: NovaScreen (NVS) G Protein-Coupled Receptor Assay for mouse Cholecystokinin, CCK1 Receptor (CCKA) (AID 2283285)
# Chain of mouse Cholecystokinin, CCK1 Receptor (CCKA), Cckar (gene 12425) (O08786 whole entry, looked up): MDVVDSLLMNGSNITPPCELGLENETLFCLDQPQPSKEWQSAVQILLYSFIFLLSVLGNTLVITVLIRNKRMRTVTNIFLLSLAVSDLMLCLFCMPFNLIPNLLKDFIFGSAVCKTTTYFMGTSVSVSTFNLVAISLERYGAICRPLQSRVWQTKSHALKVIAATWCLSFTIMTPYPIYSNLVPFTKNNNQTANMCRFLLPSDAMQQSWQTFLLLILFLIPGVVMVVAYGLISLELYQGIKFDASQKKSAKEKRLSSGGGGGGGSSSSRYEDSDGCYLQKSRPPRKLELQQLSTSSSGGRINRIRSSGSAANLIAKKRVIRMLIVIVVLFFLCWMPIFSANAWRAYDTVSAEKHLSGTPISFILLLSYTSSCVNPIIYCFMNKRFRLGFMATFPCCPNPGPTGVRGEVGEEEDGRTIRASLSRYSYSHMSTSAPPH
# Summary of the method: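 Radioligand competitive displacement on mouse pancreatic membranes, 2 h incubation; filter-based scintillation counting, loss of signal versus DMSO. Single-concentration screen at 25 uM in duplicate, actives retested in concentration-response up to 50 uM.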
# [8] = molecular target: rat Adrenergic, Alpha 1, Non-selective Receptor (Adra1), Adra1a (gene 29412) (UniProt P43140); assay: NVS_GPCR_rAdra1_NonSelective: NovaScreen (NVS) G Protein-Coupled Receptor Assay for rat Adrenergic, Alpha 1, Non-selective Receptor (Adra1) (AID 2283289)
# Chain of rat Adrenergic, Alpha 1, Non-selective Receptor (Adra1), Adra1a (gene 29412) (P43140 whole entry, looked up): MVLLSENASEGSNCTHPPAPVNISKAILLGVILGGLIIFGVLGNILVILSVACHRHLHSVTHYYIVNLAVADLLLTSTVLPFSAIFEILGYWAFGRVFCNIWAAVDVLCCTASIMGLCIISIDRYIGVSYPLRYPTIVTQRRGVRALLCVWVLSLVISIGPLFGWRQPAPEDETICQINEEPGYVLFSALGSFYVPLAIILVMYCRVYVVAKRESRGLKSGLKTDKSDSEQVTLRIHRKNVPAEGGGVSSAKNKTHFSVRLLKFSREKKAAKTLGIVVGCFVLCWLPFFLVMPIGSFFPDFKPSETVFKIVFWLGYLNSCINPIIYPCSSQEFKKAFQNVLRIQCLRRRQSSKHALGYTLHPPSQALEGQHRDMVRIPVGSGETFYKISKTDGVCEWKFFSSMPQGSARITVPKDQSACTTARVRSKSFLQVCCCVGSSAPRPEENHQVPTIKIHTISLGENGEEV
# Summary of the method: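 Rat forebrain membranes; radioligand displacement read by filter-based scintillation counting 1 h after dosing. Primary screen in duplicate at 25 uM; hits (e.g. ≥30% inhibition) rerun as concentration–response to 50 uM max. Fitted versus DMSO.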
# [9] = molecular target: rat Adrenergic, Alpha 1A Receptor (Adra1A), Adra1a (gene 29412) (UniProt P43140); assay: NVS_GPCR_rAdra1A: NovaScreen (NVS) G Protein-Coupled Receptor Assay for rat Adrenergic, Alpha 1A Receptor (Adra1A) (AID 2283296)
# Chain of rat Adrenergic, Alpha 1A Receptor (Adra1A), Adra1a (gene 29412) (P43140 whole entry, looked up): as above
# Summary of the method: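 Rat cortical membranes pretreated with chlorethyl clonidine; competitive radioligand displacement, 1 h. Filter-based scintillation counting. Primary screen in duplicate at 25 uM, actives followed in concentration series.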
# [10] = molecular target: rat Serotonin, 5-Hydroxytryptamine Receptor (5HT), Non-Selective Binding, Htr1a (gene 24473) (UniProt P19327); assay: NVS_GPCR_r5HT_NonSelective: NovaScreen (NVS) G Protein-Coupled Receptor Assay for rat Serotonin, 5-Hydroxytryptamine Receptor (5HT), Non-Selective Binding (AID 2283295)
# Chain of rat Serotonin, 5-Hydroxytryptamine Receptor (5HT), Non-Selective Binding, Htr1a (gene 24473) (P19327 whole entry, looked up): as the sequence (P19327 whole entry, looked up) above
# Summary of the method: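 Radioligand displacement on rat cortical membranes, 1 h incubation, filter-based scintillation counting. Primary duplicates at 25 uM, actives retested in concentration series; loss of signal fitted against DMSO as baseline.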
# [11] = tested on: 5-hydroxytryptamine receptor 2C (pig); assay: NVS_GPCR_p5HT2C: NovaScreen (NVS) G Protein-Coupled Receptor Assay for pig Serotonin, 5-Hydroxytryptamine Receptor 2C (5HT2C) (AID 2283288)
# Summary of the method: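 Pig choroid plexus membranes; radioligand competitive binding, filter-based scintillation counting, read 1 h after dosing. Primary screen in duplicate at 25 uM; actives then run as concentration series; loss of signal versus DMSO baseline.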
# [12] = molecular target: human Orphanin, Opioid Related Nociceptin Receptor 1 (ORL1), OPRL1 (gene 4987) (UniProt P41146); assay: NVS_GPCR_hORL1: NovaScreen (NVS) G Protein-Coupled Receptor Assay for human Orphanin, Opioid Related Nociceptin Receptor 1 (ORL1) (AID 2283283)
# Chain of human Orphanin, Opioid Related Nociceptin Receptor 1 (ORL1), OPRL1 (gene 4987) (P41146 whole entry, looked up): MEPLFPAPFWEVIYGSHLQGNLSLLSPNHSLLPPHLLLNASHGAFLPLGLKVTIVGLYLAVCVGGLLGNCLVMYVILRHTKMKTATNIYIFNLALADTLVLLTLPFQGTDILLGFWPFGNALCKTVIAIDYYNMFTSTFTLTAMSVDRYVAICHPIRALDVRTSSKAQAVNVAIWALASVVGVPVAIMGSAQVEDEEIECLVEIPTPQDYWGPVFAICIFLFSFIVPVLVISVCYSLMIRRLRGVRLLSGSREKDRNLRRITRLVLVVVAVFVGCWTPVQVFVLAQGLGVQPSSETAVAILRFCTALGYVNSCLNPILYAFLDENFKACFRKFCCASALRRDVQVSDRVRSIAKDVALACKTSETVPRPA
# Summary of the method: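 Filter-based radioligand displacement with receptor extracted from HEK293 cells, read 1 hour after dosing by scintillation counting. Duplicate single-point screen at 25 uM; qualifying chemicals then run in concentration-response to 50 uM, analysed relative to DMSO.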
# [13] = molecular target: mouse Cholecystokinin, CCK2 Receptor (CCKB), Cckbr (gene 12426) (UniProt P56481); assay: NVS_GPCR_mCKKBCentral: NovaScreen (NVS) G Protein-Coupled Receptor Assay for mouse Cholecystokinin, CCK2 Receptor (CCKB) (AID 2283293)
# Chain of mouse Cholecystokinin, CCK2 Receptor (CCKB), Cckbr (gene 12426) (P56481 whole entry, looked up): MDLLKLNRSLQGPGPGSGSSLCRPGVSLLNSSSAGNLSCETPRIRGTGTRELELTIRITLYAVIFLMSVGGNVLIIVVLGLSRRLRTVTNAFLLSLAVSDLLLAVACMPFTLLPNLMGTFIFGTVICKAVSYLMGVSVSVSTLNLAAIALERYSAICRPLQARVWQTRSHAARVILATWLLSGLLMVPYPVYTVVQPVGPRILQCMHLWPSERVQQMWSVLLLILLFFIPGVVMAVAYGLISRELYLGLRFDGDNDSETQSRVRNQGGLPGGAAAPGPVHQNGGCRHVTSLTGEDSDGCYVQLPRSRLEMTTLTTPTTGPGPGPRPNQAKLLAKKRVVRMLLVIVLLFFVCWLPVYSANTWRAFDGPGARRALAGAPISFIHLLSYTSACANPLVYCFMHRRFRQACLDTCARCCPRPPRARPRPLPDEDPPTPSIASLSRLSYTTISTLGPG
# Summary of the method: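 Radioligand displacement binding on mouse forebrain membranes, 2 h exposure, filter-based scintillation counting. Primary screen in duplicate at 25 uM; actives (e.g. ≥30% inhibition) retested in concentration-response up to 50 uM; loss of binding signal relative to DMSO.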
# [14] = molecular target: guinea pig Bradykinin Receptor B2 (BK2), BDKRB2 (gene 100135486) (UniProt O70526); assay: NVS_GPCR_gBK2: NovaScreen (NVS) G Protein-Coupled Receptor Assay for guinea pig Bradykinin Receptor B2 (BK2) (AID 2283292)
# Summary of the method: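 Radioligand displacement on guinea pig ileum membranes for 1 h, read by filter-based scintillation counting; loss of signal relative to DMSO. Compounds were screened in duplicate at 25 uM, and those passing the threshold were retested in concentration-response up to 50 uM.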
# [15] = molecular target: rat Adrenergic Receptor, Beta (Adrb), Non-selective Binding, Adrb1 (gene 24925) (UniProt P18090); assay: NVS_GPCR_rAdrb_NonSelective: NovaScreen (NVS) G Protein-Coupled Receptor Assay for rat Adrenergic Receptor, Beta (Adrb), Non-selective Binding (AID 2283298)
# Chain of rat Adrenergic Receptor, Beta (Adrb), Non-selective Binding, Adrb1 (gene 24925) (P18090 whole entry, looked up): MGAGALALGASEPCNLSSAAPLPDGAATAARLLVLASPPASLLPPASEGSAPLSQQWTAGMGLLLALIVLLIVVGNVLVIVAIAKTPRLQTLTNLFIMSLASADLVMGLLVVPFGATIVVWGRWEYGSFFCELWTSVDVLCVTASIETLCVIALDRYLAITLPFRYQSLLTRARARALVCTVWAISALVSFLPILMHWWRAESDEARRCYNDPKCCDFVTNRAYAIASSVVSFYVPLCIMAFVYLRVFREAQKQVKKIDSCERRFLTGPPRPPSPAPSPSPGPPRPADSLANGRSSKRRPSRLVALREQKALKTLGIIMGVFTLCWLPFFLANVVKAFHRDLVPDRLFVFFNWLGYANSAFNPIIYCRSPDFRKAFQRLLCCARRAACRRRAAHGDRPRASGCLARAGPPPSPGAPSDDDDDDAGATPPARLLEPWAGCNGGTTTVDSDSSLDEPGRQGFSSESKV
# Summary of the method: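 Non-selective beta-adrenergic radioligand binding in rat cortical membranes, 1 h incubation, filter-based scintillation read-out. Primary screen 25 uM in duplicate; hits retested in concentration-response up to 50 uM, DMSO baseline.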
# [16] = tested on: rabbit Platelet Activating Factor Receptor (PAF), gene 100354046; assay: NVS_GPCR_rabPAF: NovaScreen (NVS) G Protein-Coupled Receptor Assay for rabbit Platelet Activating Factor Receptor (PAF) (AID 2283287)
# Summary of the method: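 Rabbit platelet membrane preparation; radioligand displacement read by filter-based scintillation counting 1 h after dosing, loss of signal versus DMSO. Primary screen in duplicate at 25 uM, actives followed up in concentration series.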
structure (smiles),measurement,setting,value
CCCCCCC(CCCCCCCCCCC(=O)OCC(COC(C)=O)OC(C)=O)OC(C)=O (stereo unspecified),AC50,[1],4.54 µM (active)
O=C1CCCCC1,outcome,[2],inactive
CO[C@@H]1COCC[C@@H]1N[C@@H]1CC[C@@](C(=O)N2CCc3ncc(C(F)(F)F)cc3C2)(C(C)C)C1,outcome,[3],inactive
Cc1occc(=O)c1O,outcome,[4],inactive
CN(C)CCCN(C)CCCN(C)C,outcome,[5],inactive
CCCCC(CC)COP(=O)(OCC(CC)CCCC)OCC(CC)CCCC (stereo unspecified),outcome,[4],inactive
CC(=O)O[C@]1(C(C)=O)CC[C@H]2[C@@H]3C=C(Cl)C4=CC(=O)[C@@H]5C[C@@H]5[C@]4(C)[C@H]3CC[C@@]21C,AC50,[4],474 nM (active) and 612 nM (active)
same,outcome,[4],inactive
CC(C)(C)c1ccccc1,outcome,[6],inactive
O=C(NS(=O)(=O)/C=C/c1cccs1)c1ccc(F)cc1Br,AC50,[7],22.6 µM (active)
NC(=Nc1ccccc1)Nc1ccccc1,outcome,[8],inactive
same,AC50,[9],8.43 µM (active)
CC(C)NCC(O)c1ccc(O)c(O)c1 (stereo unspecified),outcome,[5],inactive
Cc1cc(SC2=C(O)C[C@@](CCc3ccc(N)cc3)(C(C)C)OC2=O)c(C(C)(C)C)cc1CO,AC50,[1],0.881 µM (active)
same,outcome,[7],inactive
same,outcome,[10],inactive
same,outcome,[9],inactive
Cc1ccc(C(C)(C)C)c(O)c1,outcome,[8],inactive
same,outcome,[9],inactive
CCc1nc(N)nc(N)c1-c1ccc(Cl)cc1,AC50,[11],7.09 µM (active)
same,AC50,[8],8.12 µM (active)
same,AC50,[10],11.6 µM (active)
same,AC50,[9],2.37 µM (active)
same,AC50,[5],4.4 µM (active)
O=Cc1ccccc1C=O,AC50,[1],16.7 µM (active)
same,AC50,[12],25 µM (active)
same,outcome,[5],inactive
CCCCc1nc2cccnc2n1Cc1ccc(-c2ccccc2-c2nnn[nH]2)cc1,AC50,[13],15.4 µM (active)
same,outcome,[10],inactive
C#CC(O)C(CC)CCCC (stereo unspecified),outcome,[12],inactive
Cc1cn([C@H]2C=C[C@@H](CO)O2)c(=O)[nH]c1=O,outcome,[14],inactive
C/C=C/c1ccc(OC)cc1,AC50,[15],0.28 µM (active)
COC(=O)[C@H]1[C@H]2C[C@@H]3c4[nH]c5cc(OC)ccc5c4CCN3C[C@H]2C[C@@H](OC(=O)c2cc(OC)c(OC)c(OC)c2)[C@@H]1OC,AC50,[16],5.47 µM (active)
same,outcome,[11],inactive
same,AC50,[4],7.12 µM (active)
same,AC50,[5],21.1 µM (active)
CCCCCCCCCC[N+](C)(C)[O-],outcome,[15],inactive
C=CCc1ccc(OC)c(OC)c1,outcome,[11],inactive
O=C(O)c1[nH]n(-c2ccc(S(=O)(=O)O)cc2)c(=O)c1N=Nc1ccc(S(=O)(=O)O)cc1,AC50,[6],5.69 µM (active)
same,outcome,[8],inactive
Oc1ccccc1O,outcome,[4],inactive
